Data published in PubChem BioAssay (NCI).
Compounds without any hit were thinned out: in the full panel of roughly 83,000, 20% have a hit.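 Results are percent growth after 48 hours of single-concentration exposure. 100 means growth as in untreated cells, lower positive values show inhibition; negative values down to -100 show cell death.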 Active and inactive are the calls of the source. Rule for the calls: active = growth percent below 10; inactive = the rest.

Assays:
Test in all cases: NCI-60 one-dose screen, 48 h (100 = growth as untreated, 0 = no growth, -100 = all killed)
Conditions in all cases: 10 µM unless noted
HCT-15 colon = test system: HCT-15 colon
HT29 colon = test system: HT29 colon
SNB-75 CNS = test system: SNB-75 CNS
SNB-19 CNS = test system: SNB-19 CNS
U251 CNS = test system: U251 CNS
PC-3 prostate = test system: PC-3 prostate
SK-MEL-5 melanoma = test system: SK-MEL-5 melanoma
UACC-62 melanoma = test system: UACC-62 melanoma
LOX IMVI melanoma = test system: LOX IMVI melanoma
SK-MEL-28 melanoma = test system: SK-MEL-28 melanoma
SK-MEL-2 melanoma = test system: SK-MEL-2 melanoma
EKVX NSCLC = test system: EKVX NSCLC
SN12C renal = test system: SN12C renal
UO-31 renal = test system: UO-31 renal
TK-10 renal = test system: TK-10 renal
ACHN renal = test system: ACHN renal
CAKI-1 renal = test system: CAKI-1 renal
A498 renal = test system: A498 renal
CCRF-CEM leukemia = test system: CCRF-CEM leukemia
MOLT-4 leukemia = test system: MOLT-4 leukemia

Measured: growth

COc1ccc(/C=N/NC(=O)c2cccc3cc[nH]c23)cc1O
inactive: HCT-15 colon 33.2% | HT29 colon 19.7% | SNB-75 CNS 18.6% | SNB-19 CNS 39.7% | U251 CNS 26.6% | PC-3 prostate 31.5% | UACC-62 melanoma 33% | LOX IMVI melanoma 53.1% | SK-MEL-28 melanoma 63.4% | SK-MEL-2 melanoma 52.3% | EKVX NSCLC 32.1% | SN12C renal 53.9% | UO-31 renal 60.4% | TK-10 renal 47.1% | ACHN renal 57.9% | CAKI-1 renal 46.5% | A498 renal 74.5% | MOLT-4 leukemia 38.2%
active: SK-MEL-5 melanoma 2.92% | CCRF-CEM leukemia 0.582%

COc1cc2ncnc(Nc3ccc(C(=O)/C=C/c4ccc(C(F)(F)F)cc4F)cc3)c2cc1OC
inactive: HCT-15 colon 104% | HT29 colon 98.8% | SNB-75 CNS 87.7% | SNB-19 CNS 98.2% | U251 CNS 85.4% | PC-3 prostate 83% | SK-MEL-5 melanoma 104% | UACC-62 melanoma 100% | LOX IMVI melanoma 92% | SK-MEL-28 melanoma 109% | SK-MEL-2 melanoma 105% | EKVX NSCLC 90% | SN12C renal 101% | UO-31 renal 75.4% | TK-10 renal 110% | ACHN renal 92.3% | CAKI-1 renal 88.2% | CCRF-CEM leukemia 83.8% | MOLT-4 leukemia 68.3%

O=C(CCN1CCCC1)Nc1ccc2c(Nc3ccccc3)c3ccccc3nc2c1
active: HCT-15 colon -3.61% | HT29 colon 4.21% | U251 CNS 0.528% | LOX IMVI melanoma -55.3% | UO-31 renal -28.3% | TK-10 renal 1.74% | ACHN renal 1.77% | CAKI-1 renal -11.9% | CCRF-CEM leukemia -8.84% | MOLT-4 leukemia -4.75%
inactive: SNB-75 CNS 10.9% | SNB-19 CNS 18.4% | PC-3 prostate 19.9% | SK-MEL-5 melanoma 40.4% | UACC-62 melanoma 30.3% | SK-MEL-28 melanoma 62.3% | SK-MEL-2 melanoma 41.4% | EKVX NSCLC 59.3% | SN12C renal 13.3%

O=C(NCCc1ccccn1)OCc1nc2nc(Cl)nc(N3CCOCC3)c2[nH]1
inactive: SNB-19 CNS 37.2% | U251 CNS 16.3% | PC-3 prostate 22.7% | UACC-62 melanoma 24.6% | SK-MEL-28 melanoma 41.9% | EKVX NSCLC 72.4% | SN12C renal 28.6% | UO-31 renal 31.8%
active: HCT-15 colon -27.2% | HT29 colon -28.9% | SNB-75 CNS 2.59% | SK-MEL-5 melanoma -10.8% | LOX IMVI melanoma -49.9% | SK-MEL-2 melanoma -16% | TK-10 renal -29.4% | ACHN renal -94.9% | CAKI-1 renal 7.47% | CCRF-CEM leukemia 0.909% | MOLT-4 leukemia 4.05%

CCN(CC)CCOC(COc1cc(C)cc(C)c1)COc1cc(C)cc(C)c1
inactive: HCT-15 colon 34.5% | HT29 colon 10.3% | SNB-75 CNS 61.4% | SNB-19 CNS 47.5% | U251 CNS 32.5% | PC-3 prostate 33.6% | UACC-62 melanoma 46.4% | SK-MEL-28 melanoma 39.6% | SK-MEL-2 melanoma 86.7% | EKVX NSCLC 53% | SN12C renal 28.8% | UO-31 renal 31.6% | TK-10 renal 48% | ACHN renal 46.2% | CAKI-1 renal 40.1% | CCRF-CEM leukemia 14.5% | MOLT-4 leukemia 13.5%
active: SK-MEL-5 melanoma -88.5% | LOX IMVI melanoma -12%

COc1ccc(/C=C/C(=O)c2ccc(OC)c(OC)c2)cc1O
inactive: HCT-15 colon 56.5% | HT29 colon 63.8% | SNB-75 CNS 86.1% | SNB-19 CNS 82.1% | U251 CNS 25.4% | PC-3 prostate 82.4% | SK-MEL-5 melanoma 77.2% | UACC-62 melanoma 87.1% | LOX IMVI melanoma 65.5% | SK-MEL-28 melanoma 101% | SK-MEL-2 melanoma 99.9% | EKVX NSCLC 87.4% | SN12C renal 73.8% | UO-31 renal 63.9% | TK-10 renal 83.8% | ACHN renal 86% | CAKI-1 renal 62.9% | CCRF-CEM leukemia 62.5% | MOLT-4 leukemia 67.2%

Cc1ccc(Nc2cc(=S)nc(N)[nH]2)cc1C
inactive: HCT-15 colon 104% | HT29 colon 94.3% | SNB-75 CNS 78.1% | SNB-19 CNS 90.1% | U251 CNS 92.1% | PC-3 prostate 90.7% | SK-MEL-5 melanoma 102% | UACC-62 melanoma 89.2% | LOX IMVI melanoma 105% | SK-MEL-28 melanoma 101% | SK-MEL-2 melanoma 99.9% | EKVX NSCLC 79% | SN12C renal 92.4% | UO-31 renal 81.4% | TK-10 renal 144% | ACHN renal 91.2% | CAKI-1 renal 90.5% | CCRF-CEM leukemia 112% | MOLT-4 leukemia 97.4%

CN1C(=O)N(C)[C@H]2NC(NN)=N[C@H]21
inactive: HCT-15 colon 103% | HT29 colon 105% | SNB-75 CNS 80.9% | SNB-19 CNS 106% | U251 CNS 98.7% | PC-3 prostate 96.3% | SK-MEL-5 melanoma 101% | UACC-62 melanoma 101% | LOX IMVI melanoma 97.8% | SK-MEL-28 melanoma 101% | SK-MEL-2 melanoma 108% | EKVX NSCLC 99.1% | SN12C renal 99.8% | UO-31 renal 93.5% | TK-10 renal 97.4% | ACHN renal 104% | CAKI-1 renal 89.2% | A498 renal 97.9% | MOLT-4 leukemia 101%

O=S(=O)(O)c1cc(O)c2c(N=Nc3ccc(Nc4ccccc4)c4c(S(=O)(=O)O)cccc34)cc(S(=O)(=O)O)cc2c1
inactive: HCT-15 colon 99.1% | HT29 colon 107% | SNB-75 CNS 96.2% | SNB-19 CNS 103% | U251 CNS 102% | PC-3 prostate 95% | SK-MEL-5 melanoma 109% | UACC-62 melanoma 105% | LOX IMVI melanoma 96.5% | SK-MEL-28 melanoma 111% | SK-MEL-2 melanoma 99.7% | EKVX NSCLC 103% | SN12C renal 99.2% | UO-31 renal 74.3% | TK-10 renal 106% | ACHN renal 98.5% | CAKI-1 renal 99.4% | CCRF-CEM leukemia 108% | MOLT-4 leukemia 110%

C(=C\c1n(Cc2ccc3ccccc3c2)c(-c2ccccc2)c(-c2ccccc2)[n+]1Cc1ccc2ccccc2c1)/c1ccccc1
active: HCT-15 colon -81.2% | HT29 colon -63.5% | SNB-75 CNS -99.9% | SNB-19 CNS -93.7% | U251 CNS -80.6% | PC-3 prostate -81.2% | SK-MEL-5 melanoma -99.1% | UACC-62 melanoma -89.9% | LOX IMVI melanoma -96% | SK-MEL-28 melanoma -80.8% | SK-MEL-2 melanoma -68.7% | EKVX NSCLC -77.5% | SN12C renal -91% | UO-31 renal -99.1% | TK-10 renal -81.8% | ACHN renal -94.9% | CAKI-1 renal -100% | CCRF-CEM leukemia -17.8% | MOLT-4 leukemia -43.5%

CCCCCN1C=C/C(=C\C(=O)N(C)c2ccc(Br)cc2)c2ccccc21
inactive: HCT-15 colon 102% | HT29 colon 91.6% | SNB-75 CNS 91.6% | SNB-19 CNS 99.6% | U251 CNS 92.4% | PC-3 prostate 97.3% | SK-MEL-5 melanoma 97.9% | UACC-62 melanoma 93.7% | LOX IMVI melanoma 87.6% | SK-MEL-28 melanoma 105% | SK-MEL-2 melanoma 109% | EKVX NSCLC 84.8% | SN12C renal 97.6% | UO-31 renal 77.6% | TK-10 renal 102% | ACHN renal 113% | CAKI-1 renal 86.7% | CCRF-CEM leukemia 97.9% | MOLT-4 leukemia 85%

COc1ccc(-c2nc3sccn3c2/C=C/C(=O)c2cc(OC)c(OC)c(OC)c2)cc1
active: SK-MEL-5 melanoma -10.9%
inactive: HCT-15 colon 40.2% | HT29 colon 46.9% | SNB-75 CNS 37.2% | SNB-19 CNS 59.9% | U251 CNS 43.1% | PC-3 prostate 32.2% | UACC-62 melanoma 46.6% | LOX IMVI melanoma 41.4% | SK-MEL-28 melanoma 84.2% | SK-MEL-2 melanoma 43.9% | EKVX NSCLC 60% | SN12C renal 62.5% | UO-31 renal 17.6% | TK-10 renal 82.7% | ACHN renal 55.7% | CAKI-1 renal 42.4% | A498 renal 84.9% | MOLT-4 leukemia 29.8%

CC(=O)c1cccc(NS(=O)(=O)c2cccc(C(=O)Nc3ccc(Br)cc3)c2)c1
active: SK-MEL-5 melanoma -13.7% [25 µM]
inactive: HCT-15 colon 62.8% [25 µM] | HT29 colon 78.4% [25 µM] | SNB-75 CNS 70.5% [25 µM] | SNB-19 CNS 53.9% [25 µM] | U251 CNS 62.7% [25 µM] | PC-3 prostate 48.8% [25 µM] | UACC-62 melanoma 38.9% [25 µM] | LOX IMVI melanoma 50.5% [25 µM] | SK-MEL-28 melanoma 71.3% [25 µM] | SK-MEL-2 melanoma 50.6% [25 µM] | EKVX NSCLC 27.1% [25 µM] | SN12C renal 58% [25 µM] | UO-31 renal 41% [25 µM] | TK-10 renal 80.7% [25 µM] | ACHN renal 61.5% [25 µM] | CAKI-1 renal 39.6% [25 µM] | CCRF-CEM leukemia 47.7% [25 µM] | MOLT-4 leukemia 38.7% [25 µM]

COc1cc(-c2cc(=O)oc3cc(O)ccc23)c(OC)c2c1OCO2
inactive: HCT-15 colon 92.4% | HT29 colon 102% | SNB-75 CNS 84.9% | SNB-19 CNS 97.4% | U251 CNS 94.6% | PC-3 prostate 80.6% | SK-MEL-5 melanoma 90.6% | UACC-62 melanoma 74.3% | LOX IMVI melanoma 93.8% | SK-MEL-28 melanoma 97% | SK-MEL-2 melanoma 96.6% | EKVX NSCLC 90.6% | SN12C renal 84% | UO-31 renal 72.2% | TK-10 renal 108% | ACHN renal 91.2% | CAKI-1 renal 76.9% | A498 renal 94.6% | MOLT-4 leukemia 100%

Cc1cccc(C)c1-c1cc(Cc2ccc(Cl)cc2)c(=O)[nH]n1
inactive: HCT-15 colon 107% | HT29 colon 105% | SNB-75 CNS 90.5% | SNB-19 CNS 80.9% | U251 CNS 101% | PC-3 prostate 97.2% | SK-MEL-5 melanoma 98.8% | UACC-62 melanoma 93.7% | LOX IMVI melanoma 93.4% | SK-MEL-28 melanoma 108% | SK-MEL-2 melanoma 114% | EKVX NSCLC 92.8% | SN12C renal 89.5% | UO-31 renal 52.5% | TK-10 renal 114% | ACHN renal 112% | CAKI-1 renal 146% | A498 renal 104% | MOLT-4 leukemia 74.3%
